PubChem BioAssay AID524 (The Scripps Research Institute Molecular Screening Center, 2006)
In all, about 65,000 compounds went through this assay and about 95 (0.1%) were called active.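 Rule for the calls: active = inhibition above the screen-wide mean inhibition plus 3 SD (cut at about 21% in these data); inactive = the rest.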 What follows is part of a selection rich in actives, with near analogues and random picks from the rest.

molecular target: cAMP-dependent protein kinase catalytic subunit alpha (Homo sapiens) (UniProt P17612); assay: inhibitors of human PKA kinase activity, primary screen, biochemical, ATP-depletion luminescence, Kemptide substrate (AID 524); conditions: PKA Kemptide phosphorylation, Kinase-Glo ATP luminescence; at 6 µM; hits give high values

inhibition, inactive:
O=c1c2ccccc2[nH]c(=S)n1CCN1CCC(=C(c2ccc(F)cc2)c2ccc(F)cc2)CC1 -4.7%
O=C(Cc1cccs1)N1CCCC(c2nc(-c3ccc(S(=O)(=O)N4CCCC4)cc3)no2)C1 (stereo not given) 8.4%
CCOc1ccc(NC(=O)CSc2nc3c(c(=O)n2-c2ccccc2OC)SCC3)cc1 -2.3%
CCCC(NC(=O)c1ccccc1)c1nc2ccccc2n1Cc1ccc(C(=O)OC)o1 (stereo not given) 9.3%
COc1cc2[nH]c(=S)n(CCN3CCCCC3C)c(=O)c2cc1OC (stereo not given) -5%
COc1ccc(N=Cc2c(O)[nH]c3ccccc23)cc1OC 9.6%
O=C(CSc1nc2ncccc2[nH]1)Nc1ccc2c(c1)OCCO2 -9.5%
O=C(Nc1nc(-c2ccc3c(c2)OCO3)cs1)c1ccncc1 -1.3%
CN(CC(=O)NC1CCCCC1)S(=O)(=O)c1ccc(Br)s1 4%
Cn1cccc1C(=O)NC(=O)COC(=O)Cc1coc2ccc3ccccc3c12 5.5%
CC(=O)Cc1nsc(NC(=O)c2ccc(COc3ccc(C)cc3)o2)n1 11.4%
CCOC(=O)C1CCN(C(=O)C2CCN(S(=O)(=O)CC)CC2)CC1 0.3%
CCOC(=O)c1sc(NC(=O)CSc2nnc(-c3ccco3)o2)c(C(=O)OCC)c1C -4.6%
CCC(C)n1[nH]c(=O)cc1N (stereo not given) -5.4%
Cc1noc(C)c1C(=O)OCC(=O)/C=C1\N(C)c2ccccc2C1(C)C 6.8%
O/N=C(\c1ccc2c(c1)OCCO2)C1CCCCC1 -0.4%
CCCCCCn1c(SCC(=O)c2ccccc2)nc2c1c(=O)[nH]c(=O)n2C 7.8%
CCCc1nc2ccccc2c(=O)n1NC(=O)c1c(O)c2ccccc2[nH]c1=O 7.9%
CCCc1cc(=O)n2[nH]c(SCc3ccccc3)nc2n1 5.4%
CC1(C)Cc2cccc(OCC(=O)Nc3nccs3)c2O1 9.4%
COC(CCN(C)C)(c1ccccc1)c1ccccc1 9.3%
O=C(Nc1nc2cc3c(cc2s1)OCCO3)c1cccc(S(=O)(=O)N2CCOCC2)c1 6.2%
Cc1cccc(N2CCN(C(=O)C3CCN(S(=O)(=O)c4cnc[nH]4)CC3)CC2)c1C 9.6%
CN(CCc1ccccn1)S(=O)(=O)c1ccc2c3c(cccc13)C(=O)N2 4.5%
C=CCNc1nc(C)nc(OC)n1 4.4%
CN(C)S(=O)(=O)c1ccc(Oc2ccc(S(=O)(=O)N(C)C)cc2)cc1 9%
O=C(NCc1ccc(Cl)cc1)c1cc2c(nc3sccn32)s1 2.8%
CC(C)C(=O)Nc1c(C(=O)c2ccc(F)cc2)oc2ccccc12 2.9%
Cc1ccc2c(c1)sc1ncc(NC(=O)c3ccccc3)c(=O)n12 -1.3%
CCC(=O)N1CCN=C1SCc1ccc(F)cc1 3.7%
COc1ccccc1Cn1c(=S)[nH]c2cc(C(=O)N3CCN(C)CC3)ccc2c1=O 4.3%
Cc1cc(C(=O)OCC(=O)NCc2ccco2)c(C)n1-c1ccccc1 0.4%
CCn1cc(C(=O)NCC2COc3ccccc3O2)c2cc(OC)c(OC)cc2c1=O (stereo not given) 2.4%
CC1=Nn2c(nnc2-c2ccccc2)SC1 4.2%
CC(=O)c1cc2c(cc1N)OCO2 1.2%
CC(=O)NC1CC2CCCC(C1)N2CC(=O)Nc1ccccc1 (stereo not given) 6%
CCc1ccc(CCC(=O)Nc2ccc(S(N)(=O)=O)cc2)o1 -0.9%
CCCOc1ccc(-c2nc(N)n[nH]2)cc1 -2.2%
CCOc1ccc(C(=O)Nc2cc(OC)ccc2OC)cc1 -1.4%
N#C/C=C1\Sc2ccccc2C(=O)N1CC(=O)N1CCN(S(=O)(=O)c2ccccc2)CC1 6.8%
COc1ccc(-c2cc3ccc(OCc4nn[nH]n4)cc3oc2=O)cc1 6.3%
C/C(=C\C(=O)c1ccc(Br)cc1)N1CCCCC1 0.7%
CC(=O)Oc1ccc(C(=O)Nc2nccs2)cc1 -2.3%
CC1CCCCC1NC(=O)CSc1nnc(N)s1 (stereo not given) 5.7%
Cc1ccc(-c2nc(COC(=O)c3c(C)noc3C)cs2)cc1 0.5%
CCCn1c(SCC(=O)Nc2c(C)cccc2C)nnc1C(C)C 4.9%
CC(C)Cc1ccc(S(=O)(=O)N2CCN(C(=O)c3ccco3)CC2)cc1 7%
O=C(CN1CCN(C2CCCCC2)CC1)Nc1ccccc1N1CCCCC1 1.9%
CCn1c(SCC(=O)Nc2cccc(F)c2)nnc1-c1cc2cc(Br)ccc2o1 10.1%
COc1cccc(Nc2nnc(SCC(=O)N3CC(C)OC(C)C3)s2)c1 (stereo not given) 6%
CC(C)CNS(=O)(=O)c1ccc(OCC(=O)Nc2ccc3c(c2)OCO3)c(Cl)c1 4.9%
COc1ccc2c(CC(=O)Nc3nnc(C4CC4)s3)coc2c1 10.2%
COc1cc(-n2c(C)nc3cc(C(=O)NCc4ccco4)ccc32)cc(OC)c1OC 5.2%
COc1ccc(CCN=C2SCC(=O)N2C)cc1OC 5.5%
Cc1cc(C)c2nc(SCCC#N)nc(C)c2c1 5.1%
Fc1ccccc1OCCCCn1cncn1 2.8%
O=C(CSc1nnc(-c2ccoc2)o1)N1CCOCC1 -16.1%
CCn1c(=O)cc(OCC(=O)NCCCN2CCN(c3cccc(Cl)c3)CC2)c2ccccc21 9.2%
CC(C)C(C(=O)NC1CCCCC1)N(CC1CCCO1)C(=O)CNS(=O)(=O)c1ccc(F)cc1 (stereo not given) 4.8%
Cc1nnc(SCC(=O)NCc2cccs2)[nH]c1=O 12.3%
COc1ccc(C)c2sc(=NC(=O)c3ccc(C#N)cc3)n(C)c12 3.2%
c1ccc(CCn2nnnc2CN2CCN(C3CCCC3)CC2)cc1 -3.2%
COc1ccc(NC(=O)c2c(C)oc3c2CCCC3)cc1 4.6%
CN(C(=O)c1ccccn1)c1nnc(-c2ccccn2)s1 -0.9%
CS(=O)(=O)N(CC(=O)N1CCOCC1)c1ccc2c3c(cccc13)CC2 10.1%
CC1=NC2(CCCc3c2no[n+]3[O-])N(O)C1(C)C (stereo not given) -8%
Cn1c(=NC(=O)c2cnccn2)sc2ccccc21 5%
Cc1ccc2c(c1)C(O)(CC(=O)c1cccnc1)C(=O)N2 (stereo not given) 6%
CCOC(=O)N1CCN(CC(=O)c2c(C)[nH]c3ccccc23)CC1 -3.4%
Cc1cc(/C=N/n2cnnc2)c(C)n1-c1cccc(C(=O)O)c1 7.1%
CCOC(=O)C1CCN(C(=O)Cn2cc(C#N)c3ccccc32)CC1 4.3%
CC(=O)Nc1cc2ccc(OC(C)=O)cc2oc1=O 5.7%
O=S(=O)(Nc1nccs1)c1ccc2c(c1)OCCO2 6.4%
Cc1ccc(S(=O)(=O)N2CCN(Cc3cccc(C)c3O)CC2)cc1 6.3%
Cc1cccc(-n2c(Cc3cc(=O)[nH]c(=O)[nH]3)nnc2SC(C)C)c1 -8.8%
O=C(COC(=O)c1ccc2c(c1)OCCO2)NCc1ccccc1 5.2%
Cc1ccccc1C(=O)NCCN=C1NS(=O)(=O)c2ccccc21 11.6%
O=C1NC(c2cc3c(cc2Cl)OCO3)Oc2ccccc21 (stereo not given) -12.4%
O=C(C1CC1)N1CCN=C1SCc1ccc(Cl)cc1 6.8%
CCN(CC)CCN1C(=O)C(=O)/C(=C(/O)c2ccccc2)C1c1ccccc1F (stereo not given) -5.4%
Cc1ccn2cc(C(=O)NC3CCN(Cc4ccccc4)CC3)nc2c1 4.5%
CN1CCc2c(sc3c2c(NCc2ccco2)nc2nnnn23)C1 4.3%
Cn1c(=NC(=O)CSCC(=O)N2CCOCC2)sc2ccccc21 7.1%
Cn1c(=O)c(C(=O)Nc2ncccn2)c(O)c2ccccc21 -3.8%
CCOC(=O)CN1CC23C=CC(O2)C(C(=O)Nc2ccc(F)cc2)C3C1=O (stereo not given) 2.5%
O=c1c2ccccc2nnn1CSc1nc2sc3c(c2c(=O)n1CC1CCCO1)CCC3 (stereo not given) 6.1%
Cc1nc(NC(=O)C23CCC(C)(C(=O)O2)C3(C)C)sc1C (stereo not given) 1.8%
c1ccc(-c2oc3ncnc(N4CCOCC4)c3c2-c2ccccc2)cc1 7.5%
C=CCNC(=O)C12CC3CC(C1)CC(C(=O)NCC=C)(C3)C2 -3.4%
Cc1cc(C)cc(NC(=O)N2CCC(NC(=O)c3ccc(F)cc3)CC2)c1 5.9%
CCCCNc1nc2c(c(=O)[nH]c(=O)n2C)n1CCOc1ccccc1 -1.2%
COC(=O)C(C)N(C#N)c1nc(C)nc(C)n1 (stereo not given) -1.3%
O=S(=O)(NCc1ccc2c(c1)OCO2)c1cccc2nsnc12 5.1%
Cc1cccc(OCc2nnc(SCc3nc4cc(C(F)(F)F)ccc4c(=O)[nH]3)o2)c1 3.4%
Cc1cc(C(=O)CC#N)c(C)n1CC(F)(F)F 6%
CCc1cccc2c3c([nH]c12)C(CC)(CC(=O)O)OCC3 (stereo not given) -6.8%
Cc1cc(C)cc(NC(=O)C2CCN(c3nc(C)cc(C)n3)CC2)c1 6.7%
COc1ccc2nc(NC(=O)c3ccc(Br)s3)sc2c1 -4.9%
COc1ccc(CN2CC(C(=O)NCCN3CCN(c4ccccc4F)CC3)CC2=O)cc1 (stereo not given) -0.3%
CCOc1nc(-c2ccc(OC)cc2)ccc1-c1noc(-c2cc(OC)c(OC)c(OC)c2)n1 -0.3%
